Screening results from PubChem BioAssay.
Shown are actives, neighbours in structure and some others; about 6% of the full set was active somewhere.
DRD3 antagonist – blocks the human D3 dopamine receptor; P35462; D3R cells, DiscoveRx beta-arrestin luminescence, antagonist mode; hits give low values; max response, negative = inhibition, %; 360,000 compounds, 2.5% hits; in the data active means max response below about -50%; inconclusive means no clear call, values can overlap the other calls
Target sequence (P35462 whole entry, looked up): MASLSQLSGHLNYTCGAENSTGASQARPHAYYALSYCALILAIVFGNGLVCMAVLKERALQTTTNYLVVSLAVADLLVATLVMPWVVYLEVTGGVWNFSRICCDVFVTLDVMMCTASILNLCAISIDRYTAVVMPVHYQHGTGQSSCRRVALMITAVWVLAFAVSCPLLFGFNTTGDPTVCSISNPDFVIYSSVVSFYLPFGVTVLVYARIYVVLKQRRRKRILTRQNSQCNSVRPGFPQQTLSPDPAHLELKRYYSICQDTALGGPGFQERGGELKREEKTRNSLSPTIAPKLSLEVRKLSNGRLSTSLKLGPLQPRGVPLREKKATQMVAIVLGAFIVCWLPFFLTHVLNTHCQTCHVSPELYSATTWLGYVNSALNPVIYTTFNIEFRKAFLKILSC
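Cells plated overnight at 1500 cells/well, then exposed to library compounds with dopamine controls for 90 minutes at 37 degrees C. DiscoveRx reagent added for 30–60 minutes at room temperature; luminescence read, quantitative HTS format.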
D1 antagonist – antagonists of human D1 dopamine receptor | P21728 | HEK293 TREx D1 cells, calcium flux, dopamine EC80; hits give low values | activity change, negative = inhibition, % at 10 µM | 360,000 compounds, 3.2% hits; in the data active means activity change below about -30%
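Using tetracycline-induced force-coupled D1 Hek293 cells and a calcium dye, signals were followed for 180 s after compound, then for 180 s after EC80 dopamine, to detect inhibitors.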
Chronic BCR inh – blocks chronic active B-cell receptor signaling; ABC-DLBCL IkBa-CBG/CBR reporter, luminescence ratio, 4 h; Potency, µM (doses to about 46.1 µM), most hits filed as inhibitors; 340,000 compounds, 0.05% hits; AID 493014; active means well fitted inhibition curve with a large enough effect in the signal ratio, with a control signal flat, not every such curve was filed as active; inconclusive means small, poorly fitted or top-dose-only effect, or effect the other way, or a change in a side signal; the % refers to the signal ratio
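TMD8 ABC-DLBCL cells carrying doxycycline-inducible green luciferase fused to IkappaBalpha plus unfused red luciferase were exposed to compounds (up to 46 uM) for 4 hrs at 37C. Activity came from the overlap-corrected green/red luminescence ratio.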
D1 agonist – activates the human D1 dopamine receptor; P21728; HEK293 T-REx D1 cells, calcium flux, agonist mode; activation, % at 2 µM; 360,000 compounds, 1% hits; in the data active means activation above about 30%
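Agonism was scored from calcium flux recorded over 180 s (1 read/s) after pintool compound addition, following a 10-cycle baseline. Cells were inducible force-coupled HEK293 TREx D1, plated overnight at 30 C and loaded with no-wash calcium dye.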
DRD3 agonist – activates the human D3 dopamine receptor; P35462; AID 652048; 410,000 compounds, 0.58% hits; D3R DiscoveRx beta-arrestin cells, luminescence, 90 min; max activation, %; in the data active means max activation above about 30%
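Agonist-mode cell screen: cells plated at 1500/well and incubated overnight at 37 °C, then exposed to library compounds for 90 min at 37 °C. Detection reagent was added for 30–60 min at room temperature, and luminescence was read.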
D1 PAM – enhances dopamine response at the human D1 receptor | HEK293 TREx D1 cells, calcium flux, dopamine EC20 potentiation | potentiation, % at 10 µM | 360,000 compounds, 0.036% hits; in the data active means potentiation above about 30%
Hits are given with their value.

What do the screens show for `COC(=O)C1=C(C)N(Cc2ccccc2)C(=NCc2cccc(Cl)c2)N[C@H]1c1cccc(F)c1`?
DRD3 antagonist: inactive; D1 antagonist: inactive; Chronic BCR inh: inconclusive; D1 agonist: 32; DRD3 agonist: inactive; D1 PAM: inactive

What do the screens show for `Cc1cc(C(=O)NCc2cccnc2)n(-c2ccccc2)n1`?
DRD3 antagonist: inactive; D1 antagonist: inactive; Chronic BCR inh: inactive; D1 agonist: inactive; DRD3 agonist: inactive; D1 PAM: inactive

How did CCOc1ccc(NC(=O)c2ccncc2)cc1 do in these assays?
DRD3 antagonist: inactive; D1 antagonist: inactive; Chronic BCR inh: inactive; D1 agonist: inactive; DRD3 agonist: inactive; D1 PAM: inactive

Results for Cc1cc(NC(=O)c2ccc3c(c2)OCO3)ccc1NC(=O)c1ccccc1 ?
DRD3 antagonist: inactive; D1 antagonist: inactive; Chronic BCR inh: inactive; D1 agonist: inactive; DRD3 agonist: inactive; D1 PAM: inactive

What do the screens show for `NCCOc1ccc(C23CC4CC(CC(C4)C2)C3)cc1`?
DRD3 antagonist: inactive; D1 antagonist: inactive; Chronic BCR inh: inactive; D1 agonist: 127; DRD3 agonist: inactive; D1 PAM: 36

How did CC1CCCN(S(=O)(=O)c2ccc(NC(=O)CNC3CCCC3)cc2)C1 (stereo unspecified) do in these assays?
DRD3 antagonist: inactive; D1 antagonist: inactive; Chronic BCR inh: inactive; D1 agonist: inactive; DRD3 agonist: inactive; D1 PAM: inactive

How did COc1ccc(CNC2CCCc3ccccc32)cc1OC (stereo unspecified) do in these assays?
DRD3 antagonist: inactive; D1 antagonist: inactive; Chronic BCR inh: inactive; D1 agonist: inactive; DRD3 agonist: inactive; D1 PAM: inactive

Results for Fc1ccc(Nc2nc(-c3ccncc3)cs2)cc1 ?
DRD3 antagonist: inactive; D1 antagonist: -51.9; Chronic BCR inh: inactive; D1 agonist: inactive; DRD3 agonist: inactive; D1 PAM: inactive

How did Cc1ccccc1NC(=O)/C(=C\c1cccs1)NC(=O)c1ccccc1 do in these assays?
DRD3 antagonist: -54; D1 antagonist: inactive; Chronic BCR inh: inactive; D1 agonist: inactive; DRD3 agonist: inactive; D1 PAM: inactive

What do the screens show for `CC(C)c1ccc(-c2csc3ncnc(N4CCN(C)CC4)c23)cc1`?
DRD3 antagonist: -71.5; D1 antagonist: inactive; Chronic BCR inh: inconclusive; D1 agonist: inactive; DRD3 agonist: inactive; D1 PAM: inactive

How did Nc1cc(=O)[nH]c(SCc2ccc(Cl)cc2Cl)n1 do in these assays?
DRD3 antagonist: inactive; D1 antagonist: inactive; Chronic BCR inh: inactive; D1 agonist: inactive; DRD3 agonist: 30; D1 PAM: inactive

What do the screens show for `Cc1nc2ncnn2c(C)c1CCC(=O)NCc1ccccc1Cl`?
D1 antagonist: inactive; D1 agonist: inactive; DRD3 agonist: inactive; D1 PAM: inactive

How did COC(=O)C(C(=O)OC)c1ncc(C(F)(F)F)cc1Cl do in these assays?
DRD3 antagonist: inactive; D1 antagonist: inactive; Chronic BCR inh: inactive; D1 agonist: inactive; DRD3 agonist: inactive; D1 PAM: inactive

Results for CC(=O)Nc1cccc(C(=O)NC2CCCc3c2cnn3-c2ccc(C(C)(C)C)cc2)c1 (stereo unspecified) ?
DRD3 antagonist: inactive; D1 antagonist: inactive; Chronic BCR inh: inactive; D1 agonist: inactive; DRD3 agonist: 33; D1 PAM: inactive

Results for N#C/C(=C/c1ccc(N2CCOCC2)o1)C(=O)Nc1ccccc1 ?
DRD3 antagonist: inactive; D1 antagonist: inactive; Chronic BCR inh: inconclusive; D1 agonist: 215; DRD3 agonist: inactive; D1 PAM: inactive

What do the screens show for `CC(C)CNS(=O)(=O)c1cc(C(=O)N2CC(C)OC(C)C2)c(Cl)cc1Cl` (stereo unspecified)?
DRD3 antagonist: -55; D1 antagonist: inactive; Chronic BCR inh: inactive; D1 agonist: inactive; DRD3 agonist: inactive; D1 PAM: inactive

How did CCOc1ccc(NC2CCCCC2NS(=O)(=O)c2ccccc2)cc1 (stereo unspecified) do in these assays?
DRD3 antagonist: inactive; D1 antagonist: -35; Chronic BCR inh: inactive; D1 agonist: inactive; DRD3 agonist: inactive; D1 PAM: inactive

How did Cc1cc(OCCCN2CCC(C(O)(c3ccccc3)c3ccccc3)CC2)ccc1Br do in these assays?
DRD3 antagonist: inactive; DRD3 agonist: inactive

What do the screens show for `CCc1nc2c(OCCn3cccc3)cccn2c1N(C=O)Cc1ccc(OC)cc1`?
DRD3 antagonist: inactive; DRD3 agonist: inactive

How did C[C@H]1COc2cccc(N(C)CCO)c2S(=O)(=O)N1 do in these assays?
DRD3 antagonist: inactive; DRD3 agonist: inactive

Results for O=C(O)CSc1nnc(-c2cccc(S(=O)(=O)N3CCOCC3)c2)n1-c1cccc(Cl)c1 ?
DRD3 antagonist: inactive; D1 antagonist: -31; Chronic BCR inh: inactive; D1 agonist: inactive; DRD3 agonist: inactive; D1 PAM: inactive

What do the screens show for `O=C(CSc1n[nH]c(-c2cccs2)n1)N1CCN(S(=O)(=O)c2ccc3ccccc3c2)CC1`?
DRD3 antagonist: -70; D1 antagonist: inactive; Chronic BCR inh: inactive; D1 agonist: inactive; DRD3 agonist: inactive; D1 PAM: inactive

Results for CCn1cc(C(=O)OCC(=O)c2cc(C)n(-c3ccc(OC(F)F)cc3)c2C)c(=O)c2ccc(C)nc21 ?
DRD3 antagonist: inactive; D1 antagonist: -32; Chronic BCR inh: inactive; D1 agonist: inactive; DRD3 agonist: inactive; D1 PAM: inactive

Results for CCn1cc(C(=O)NCc2ccccc2Cl)c(=O)c2cc(S(=O)(=O)N3CCCCCC3)ccc21 ?
D1 antagonist: -62; D1 agonist: inactive; DRD3 agonist: inactive; D1 PAM: inactive

What do the screens show for `O=C(NCc1ccccc1Cl)c1ccc(CS(=O)(=O)c2ccc(Br)cc2)o1`?
D1 antagonist: inactive; D1 agonist: 45.7; DRD3 agonist: inactive; D1 PAM: inactive

What do the screens show for `Clc1cc2nc[nH]c2cc1Cl`?
DRD3 antagonist: inactive; D1 antagonist: inactive; Chronic BCR inh: inactive; D1 agonist: inactive; DRD3 agonist: 37; D1 PAM: inactive

What do the screens show for `CSc1nc(N)c(C#N)c(-c2ccc(Cl)cc2)c1C#N`?
DRD3 antagonist: inactive; D1 antagonist: -32.2; Chronic BCR inh: inconclusive; D1 agonist: inactive; DRD3 agonist: inactive; D1 PAM: inactive

Results for CCOC(=O)N1CCN(C(=O)COC(=O)CNC(=O)c2ccc(OCC)c(OCC)c2)CC1 ?
DRD3 antagonist: inactive; D1 antagonist: inactive; Chronic BCR inh: inactive; D1 agonist: inactive; DRD3 agonist: inactive; D1 PAM: inactive

How did COC(=O)c1cc(Nc2cc(C)c3c(O)cccc3n2)cc(C(=O)OC)c1 do in these assays?
DRD3 antagonist: inactive; D1 antagonist: inactive; Chronic BCR inh: inconclusive; D1 agonist: inactive; DRD3 agonist: inactive; D1 PAM: inactive

Results for CSc1ccccc1NC(=O)C1(C)CCN1C(=O)Cc1ccc(-c2ccccc2)cc1 (stereo unspecified) ?
DRD3 antagonist: inactive; DRD3 agonist: inactive

What do the screens show for `O=C(O)c1ccc(N=NNc2cccc([N+](=O)[O-])c2)cc1`?
DRD3 antagonist: inactive; D1 antagonist: inactive; Chronic BCR inh: inconclusive; D1 agonist: inactive; DRD3 agonist: inactive; D1 PAM: inactive

What do the screens show for `CCOc1ccccc1CNCc1c(C(=O)O)c(C)n(Cc2ccc(Cl)cc2)c1C`?
D1 antagonist: -67; D1 agonist: inactive; DRD3 agonist: inactive; D1 PAM: inactive
